We go through 7 compounds from PubChem BioAssay AID2284385 (EPA ToxCast).

Activity calls are given as the source filed them. How the source made its calls: active means hit-call score of the fitted dose curve at least 0.9, where 1 is the maximum; inactive means score below 0.9.

For this assay, the target named is human Peroxisome proliferator-activated Receptor alpha (PPARa), PPARA (gene 5465) (UniProt Q07869). Nature of the assay: ERF_TW_NR_COA_hPPARA: Eurofins (ERF) Nuclear Receptor (NR) Functional Coactivator Assay for human Peroxisome proliferator-activated Receptor alpha (PPARa) Agonism & Antagonism, conducted at Taiwan lab site. Here is the method: ERF_TW_NR_COA_hPPARA is a biochemical, single-readout assay that uses extracted gene-proteins in a cell-free assay. Measurements were taken 3 hours after chemical dosing in a 96-well plate. See PPARalpha Human NHR Functional Agonist Coactivator Assay, Panlabs.ERF_TW_NR_COA_hPPARA is an assay component calculated from the ERF_TW_NR_COA_hPPARA assay. It is designed to measure FRET using a type of binding reporter as detected by fluorescence intensity of GW7647 with fluorimetry technology.Data from the assay component ERF_TW_NR_COA_hPPARA was analyzed at the assay endpoint, ERF_TW_NR_COA_hPPARA, in the positive analysis fitting direction relative to DMSO as the negative control and baseline of activity. Using a type of binding reporter, gain-of-signal activity can be used to understand changes in binding as they relate to gene PPARA. To generalize the intended target to other relatable targets, this assay endpoint is annotated to the nuclear receptor intended target family, where the subfamily is non-steroidal.
Chain of human Peroxisome proliferator-activated Receptor alpha (PPARa), PPARA (gene 5465) (Q07869 whole entry, looked up): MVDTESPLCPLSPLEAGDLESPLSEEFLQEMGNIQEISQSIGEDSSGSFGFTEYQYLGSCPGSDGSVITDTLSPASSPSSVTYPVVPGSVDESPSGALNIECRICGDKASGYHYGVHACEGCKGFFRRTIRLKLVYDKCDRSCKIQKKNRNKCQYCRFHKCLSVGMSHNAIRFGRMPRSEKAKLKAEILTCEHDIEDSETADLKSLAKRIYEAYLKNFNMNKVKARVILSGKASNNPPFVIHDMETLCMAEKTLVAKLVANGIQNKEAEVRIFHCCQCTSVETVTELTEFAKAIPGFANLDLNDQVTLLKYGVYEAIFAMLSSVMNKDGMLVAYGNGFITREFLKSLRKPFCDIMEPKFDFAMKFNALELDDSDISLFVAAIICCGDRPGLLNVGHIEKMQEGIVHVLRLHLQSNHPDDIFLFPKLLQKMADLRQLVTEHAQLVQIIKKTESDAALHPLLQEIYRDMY
Human recombinant peroxisome proliferators-activated receptor alpha (PPARA, PPARa, PPAR-alpha) hPPAR, NR1C1) receptors expressed in insect are used. Test compound and/or vehicle is incubated with the 2.5 nM receptors and binding buffer in modified kit buffer pH 7.4 for 3 hours at RT. Determination of the amount of complex formed is read microplate reader (excitation:337 nm, emission: 520/490 nm). Test compound-induced increase fluorescence by 50 percent or more (>/=50%) relative to the 1 uM GW7647 response indicates possible PPARa receptor agonist activity. Test compound-induced inhibition of 20 nM GW7647-induced fluorescence response by 50 percent or more (>/=50%) indicates receptor antagonist activity.
As usually defined, the AC50 is the concentration at which the activity in the assay is half-maximal. `CC(C)(Oc1ccc(C(=O)c2ccc(Cl)cc2)cc1)C(=O)O`: the concentration at half-maximal activity (AC50) is 15.7 µM (active). As to `O=C(O)C(F)(F)C(F)(F)C(F)(F)C(F)(F)C(F)(F)C(F)(F)C(F)(F)C(F)(F)Cl`, the result was inactive. In the case of `O=C(Cl)C(F)(F)C(F)(F)C(F)(F)C(F)(F)C(F)(F)C(F)(F)F`, the AC50 is 31.6 µM (active). In the case of `CN(CCOc1ccc(CC2SC(=O)NC2=O)cc1)c1ccccn1` (configuration not stated), the result was inactive. As to `O=C(CC(=O)C(F)(F)C(F)(F)C(F)(F)F)c1cccs1`, the compound was called inactive. `O=C(O)C(F)(F)C(F)(F)C(F)(F)C(F)(F)C(F)(F)C(F)(F)C(F)F`: the concentration at half-maximal activity (AC50) is 31.1 µM (active).

Turning to `O=C(O)CCC(F)(F)C(F)(F)C(F)(F)F`, the compound was classed as inactive.
